Test results from the supplement of paper PMC6522484.
± gives the standard deviation of the averaged measurements.

Each compound was assayed on SW480 (assay: TCF/Wnt firefly luciferase reporter signal relative to plate median (fraction of plate median); higher = higher Wnt reporter signal). Conditions: 5 µM; treatment time 24 h; reporter: 7TFP.
Procedure, shortened: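 Per-well firefly luciferase or CellTiterGlo luminescence, normalised to the plate median, is what is reported. It was measured in colorectal cancer cells with stable lentiviral TCF/Wnt firefly luciferase reporters after a 24 h treatment with library compounds at a final 5 µM. The mean of two independent replicates is given.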

Row | Structure (SMILES) | TCF/Wnt firefly luciferase reporter signal
1 | O[C@H]1[C@H](O)[C@@H](O)[C@H](O)[C@@H](O)[C@H]1O | 1.07 ± 0.035
2 | CCCCc1nc(Cl)c(CO)n1Cc1ccc(-c2ccccc2-c2nnn[nH]2)cc1 | 0.715 ± 0.37
3 | CO/C=C/C(=O)c1cc2cnc3c(=N)cc(NC(C)=O)c([nH]1)c23 [Lymphostin] | 0.947 ± 0.028
4 | CC/C(=C(/CC)c1ccc(O)cc1)c1ccc(O)cc1 | 1.13 ± 0.028
5 | CC(O)(P(=O)(O)O)P(=O)(O)O | 0.968 ± 0.06
6 | NC[C@@H]1O[C@H](O[C@H]2[C@@H](O)[C@H](O[C@@H]3[C@@H](O)[C@H](N)C[C@H](N)[C@H]3O[C@H]3O[C@H](CO)[C@@H](O)[C@H](O)[C@H]3N)O[C@@H]2CO)[C@H](N)[C@@H](O)[C@@H]1O | 0.995 ± 0.11
7 | CCC(=O)OCC(=O)[C@@]1(OC(=O)CC)[C@H](C)CC2C3C([C@@H](O)C[C@@]21C)[C@@]1(C)C=CC(=O)C=C1C[C@H]3Cl (stereo partly specified) | 0.926 ± 0.049
8 | CC(C)(S)[C@@H](N)C(=O)O | 1.16 ± 0.11
9 | C=CC[C@@H]1/C=C(\C)C[C@H](C)C[C@H](OC)[C@H]2O[C@@](O)(C(=O)C(=O)N3CCCC[C@H]3C(=O)O[C@H](/C(C)=C/[C@@H]3CC[C@@H](O)[C@H](OC)C3)[C@H](C)[C@@H](O)CC1=O)[C@H](C)C[C@@H]2OC | 0.98 ± 0.0057
10 | COc1ccc(-c2cc(=O)c3c(O)c(OC)c(OC)c(OC)c3o2)cc1OC | 0.967 ± 0.2
11 | CC(=O)O[C@H]1CC[C@]2(C)[C@H]3CC=C4[C@@H]5CC(C)(C)CC[C@]5(C(=O)O)CC[C@@]4(C)[C@]3(C)CC[C@H]2C1(C)C | 1.03 ± 0.021
12 | Cc1cc(C)cc(OCC2CNC(=O)O2)c1 (stereo unspecified) | 0.957 ± 0.039
13 | COC(=O)[C@@H]1[C@H]2C[C@H]3c4[nH]c5ccccc5c4CCN3C[C@@H]2CC[C@@H]1O | 0.9165 ± 0.0021
14 | CC1=C(/C=C/C(C)=C/C=C/C(C)=C/C=C/C=C(C)/C=C/C=C(C)/C=C/C2=C(C)C(=O)CCC2(C)C)C(C)(C)CCC1=O [CANTHAXANTHIN (euglenanone)] | 1.17 ± 0.014
15 | CC1(C)C(=O)C=C[C@]2(C)[C@H]3CC[C@@]4(C)[C@H](c5ccoc5)OC(=O)[C@H]5O[C@]54[C@]3(C)C(=O)C[C@@H]12 | 0.978 ± 0.025
16 | CC(COc1ccccc1)NC(C)C(O)c1ccc(O)cc1 (stereo unspecified) | 1.01 ± 0.076
17 | CNCCc1ccccn1 | 1.1 ± 0.05
18 | CCC(C)C(N)=O (stereo unspecified) [2-Methylbutyramide] | 1.045 ± 0.0071
19 | CC(CCc1ccccc1)NCC(O)c1ccc(O)c(C(N)=O)c1 (stereo unspecified) | 0.939 ± 0.046
20 | COc1cc2c3cc1Oc1cc(ccc1O)C[C@@H]1c4c(cc(OC)c(O)c4Oc4ccc(cc4)C[C@@H]3N(C)CC2)CC[N+]1(C)C | 1.07 ± 0.05
21 | CN1CCOC(c2ccccc2)c2ccccc2C1 (stereo unspecified) | 0.883 ± 0.12
